Assay results taken from the supplement of paper PMC10849652.
Targets with a hit are over-represented here; the source holds about 7,900 in all. About 0.6% of all pairs of compound and target were hits. A number with no mark means an inactive call.

What was measured:
Experiment in all cases: log2 fold change, soluble protein after heating vs DMSO (PISA); higher = thermal stabilisation; K562 cells, 10 uM, 30 min; active = over 0.2 and 3.5 SD of the protein, either way, in both replicates (recomputed)
saracatinib = compound: CN1CCN(CCOc2cc(OC3CCOCC3)c3c(Nc4c(Cl)ccc5c4OCO5)ncnc3c2)CC1 [saracatinib]
How it was run: (§1)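 Soluble protein was quantified by TMTpro 16plex LC-MS/MS after channel sums were equalised. It was obtained as the supernatant after 21,000xg for 90 min from pooled aliquots of K562 cells (2×10^6 cells/mL, 10 μM compound, 30 min) heated for 3 min across 48°C-58°C and extracted in PBS with 0.5% NP-40 at 4°C. Thermal stability values are relative to control samples and come from duplicates. They are given as log2 fold changes.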

sotrastaurin = compound: CN1CCN(c2nc(C3=C(c4c[nH]c5ccccc45)C(=O)NC3=O)c3ccccc3n2)CC1 [sotrastaurin]
How it was run: as §1

alvocidib = compound: CN1CC[C@H](c2c(O)cc(O)c3c(=O)cc(-c4ccccc4Cl)oc23)[C@H](O)C1 [alvocidib]
How it was run: as §1

Tubastatin A = compound: CN1CCc2c(c3ccccc3n2Cc2ccc(C(=O)NO)cc2)C1 [Tubastatin A]
How it was run: as §1

[1] = compound: CNC(=O)C1=CC=CC=C1NC2=NC(=NC=C2Cl)NC3=C(C=C(C=C3)N4CCOCC4)OC
How it was run: as §1

defactinib = compound: CNC(=O)c1ccc(Nc2ncc(C(F)(F)F)c(NCc3nccnc3N(C)S(C)(=O)=O)n2)cc1 [defactinib]
How it was run: as §1

rucaparib = compound: CNCc1ccc(-c2[nH]c3cc(F)cc4c3c2CCNC4=O)cc1 [rucaparib]
How it was run: as §1

[2] = compound: CNc1nc(-c2ccc3c(N)n[nH]c3c2)cc(N2C[C@@H](C(=O)NC3CCCCC3)CC[C@H]2C)n1
How it was run: as §1

encorafenib = compound: COC(=O)N[C@@H](C)CNc1nccc(-c2cn(C(C)C)nc2-c2cc(Cl)cc(NS(C)(=O)=O)c2F)n1 [encorafenib]
How it was run: as §1

[3] = compound: COC(=O)[C@H](CCSC)NC(=O)C1=C(C=C(C=C1)NC[C@H](CS)N)C2=CC=CC=C2
How it was run: as §1

Chain of UniProt Q969V5 (Q969V5 whole entry, looked up): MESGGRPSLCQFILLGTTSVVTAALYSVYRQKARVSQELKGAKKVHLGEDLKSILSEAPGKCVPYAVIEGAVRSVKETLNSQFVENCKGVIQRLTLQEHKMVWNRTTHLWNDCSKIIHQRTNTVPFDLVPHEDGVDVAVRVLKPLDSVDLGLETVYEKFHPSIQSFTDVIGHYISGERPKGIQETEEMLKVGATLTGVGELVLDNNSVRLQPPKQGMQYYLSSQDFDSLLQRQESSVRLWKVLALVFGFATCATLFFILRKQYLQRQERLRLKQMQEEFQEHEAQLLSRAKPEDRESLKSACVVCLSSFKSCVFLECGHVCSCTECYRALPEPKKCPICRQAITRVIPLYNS
Chain of UniProt Q96MF7 (Q96MF7 whole entry, looked up): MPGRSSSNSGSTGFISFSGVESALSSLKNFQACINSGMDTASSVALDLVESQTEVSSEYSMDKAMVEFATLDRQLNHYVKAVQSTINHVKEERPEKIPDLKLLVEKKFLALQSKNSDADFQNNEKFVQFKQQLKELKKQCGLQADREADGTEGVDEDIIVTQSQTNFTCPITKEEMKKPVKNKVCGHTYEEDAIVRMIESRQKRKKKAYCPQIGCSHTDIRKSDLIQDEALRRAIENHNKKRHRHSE
Chain of UniProt Q9HCE1 (Q9HCE1 whole entry, looked up): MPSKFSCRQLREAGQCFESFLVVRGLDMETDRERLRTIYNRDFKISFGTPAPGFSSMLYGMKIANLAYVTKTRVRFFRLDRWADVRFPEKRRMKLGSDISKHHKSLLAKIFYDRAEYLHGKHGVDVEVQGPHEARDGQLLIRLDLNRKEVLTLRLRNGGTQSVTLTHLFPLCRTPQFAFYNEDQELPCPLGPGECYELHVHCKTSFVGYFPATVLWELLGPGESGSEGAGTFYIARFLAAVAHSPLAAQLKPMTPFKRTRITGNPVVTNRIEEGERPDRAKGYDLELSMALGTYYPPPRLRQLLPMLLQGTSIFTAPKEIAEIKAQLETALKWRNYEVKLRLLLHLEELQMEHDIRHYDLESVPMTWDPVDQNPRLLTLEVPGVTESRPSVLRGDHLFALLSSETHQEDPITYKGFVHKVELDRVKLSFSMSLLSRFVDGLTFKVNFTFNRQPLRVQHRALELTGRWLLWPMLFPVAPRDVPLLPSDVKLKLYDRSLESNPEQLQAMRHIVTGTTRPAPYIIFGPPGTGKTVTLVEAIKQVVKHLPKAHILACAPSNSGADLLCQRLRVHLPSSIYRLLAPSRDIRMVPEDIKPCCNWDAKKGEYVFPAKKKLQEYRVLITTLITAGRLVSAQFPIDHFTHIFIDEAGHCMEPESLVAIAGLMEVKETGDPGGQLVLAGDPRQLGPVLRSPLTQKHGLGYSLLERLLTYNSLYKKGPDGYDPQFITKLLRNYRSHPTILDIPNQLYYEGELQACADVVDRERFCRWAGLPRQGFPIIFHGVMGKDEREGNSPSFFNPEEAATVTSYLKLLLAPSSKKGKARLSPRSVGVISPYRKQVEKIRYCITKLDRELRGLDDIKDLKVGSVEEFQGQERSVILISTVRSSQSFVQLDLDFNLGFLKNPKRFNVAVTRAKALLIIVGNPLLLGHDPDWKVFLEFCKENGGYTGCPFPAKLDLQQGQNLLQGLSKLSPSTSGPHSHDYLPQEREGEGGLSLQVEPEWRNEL
Chain of UniProt O95747 (O95747 whole entry, looked up): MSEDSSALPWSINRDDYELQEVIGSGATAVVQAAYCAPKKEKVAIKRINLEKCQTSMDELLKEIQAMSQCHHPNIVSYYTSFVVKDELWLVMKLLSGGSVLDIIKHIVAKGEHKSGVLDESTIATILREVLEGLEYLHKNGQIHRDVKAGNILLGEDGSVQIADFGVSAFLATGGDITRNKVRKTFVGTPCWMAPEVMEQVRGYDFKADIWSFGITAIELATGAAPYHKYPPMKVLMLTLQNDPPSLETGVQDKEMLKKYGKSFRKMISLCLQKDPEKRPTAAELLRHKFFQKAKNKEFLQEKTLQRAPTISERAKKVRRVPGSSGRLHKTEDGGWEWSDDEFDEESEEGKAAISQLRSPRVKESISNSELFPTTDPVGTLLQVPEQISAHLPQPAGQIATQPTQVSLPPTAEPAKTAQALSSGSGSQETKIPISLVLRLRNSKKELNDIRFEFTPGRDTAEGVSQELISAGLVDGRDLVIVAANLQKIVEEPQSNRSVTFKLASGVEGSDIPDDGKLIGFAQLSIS
Chain of UniProt Q86WQ0 (Q86WQ0 whole entry, looked up): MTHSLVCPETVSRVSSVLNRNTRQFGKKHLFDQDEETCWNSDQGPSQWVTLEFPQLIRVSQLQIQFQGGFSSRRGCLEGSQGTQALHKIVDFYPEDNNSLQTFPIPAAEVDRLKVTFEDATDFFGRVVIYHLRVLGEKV
Chain of UniProt O00566 (O00566 whole entry, looked up): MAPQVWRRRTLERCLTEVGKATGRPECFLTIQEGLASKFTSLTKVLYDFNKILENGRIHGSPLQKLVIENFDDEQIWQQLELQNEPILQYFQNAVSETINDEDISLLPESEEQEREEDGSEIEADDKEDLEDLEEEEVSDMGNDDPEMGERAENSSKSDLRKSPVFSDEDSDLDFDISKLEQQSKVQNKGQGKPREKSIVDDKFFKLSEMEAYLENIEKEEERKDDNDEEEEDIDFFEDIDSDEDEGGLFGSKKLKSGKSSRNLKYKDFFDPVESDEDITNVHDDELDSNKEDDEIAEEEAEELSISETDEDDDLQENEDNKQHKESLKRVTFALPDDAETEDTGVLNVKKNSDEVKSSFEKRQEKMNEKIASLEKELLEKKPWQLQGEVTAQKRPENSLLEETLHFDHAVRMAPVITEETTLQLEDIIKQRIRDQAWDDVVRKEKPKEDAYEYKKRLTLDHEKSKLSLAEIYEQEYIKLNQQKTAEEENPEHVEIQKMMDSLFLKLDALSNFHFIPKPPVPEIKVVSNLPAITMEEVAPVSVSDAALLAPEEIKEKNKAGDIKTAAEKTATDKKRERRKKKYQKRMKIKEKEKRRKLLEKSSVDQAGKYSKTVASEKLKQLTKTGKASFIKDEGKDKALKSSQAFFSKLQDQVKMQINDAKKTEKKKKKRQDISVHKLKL
Chain of UniProt Q9NXX6 (Q9NXX6 whole entry, looked up): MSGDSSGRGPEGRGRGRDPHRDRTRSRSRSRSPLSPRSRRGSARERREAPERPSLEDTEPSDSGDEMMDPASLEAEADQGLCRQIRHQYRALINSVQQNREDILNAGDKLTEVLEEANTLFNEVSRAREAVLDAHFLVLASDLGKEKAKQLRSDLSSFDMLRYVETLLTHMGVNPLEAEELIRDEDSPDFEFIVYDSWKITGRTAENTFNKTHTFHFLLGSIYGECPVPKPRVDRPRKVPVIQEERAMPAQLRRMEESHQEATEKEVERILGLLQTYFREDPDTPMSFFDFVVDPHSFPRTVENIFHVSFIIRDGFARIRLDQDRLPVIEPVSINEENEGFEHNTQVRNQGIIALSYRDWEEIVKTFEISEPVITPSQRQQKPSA
Chain of UniProt Q9UI09 (Q9UI09 whole entry, looked up): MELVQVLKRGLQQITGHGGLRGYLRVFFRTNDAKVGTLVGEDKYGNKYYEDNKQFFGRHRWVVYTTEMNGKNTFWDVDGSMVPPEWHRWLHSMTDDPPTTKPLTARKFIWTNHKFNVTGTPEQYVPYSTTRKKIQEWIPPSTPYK
Chain of UniProt Q14978 (Q14978 whole entry, looked up): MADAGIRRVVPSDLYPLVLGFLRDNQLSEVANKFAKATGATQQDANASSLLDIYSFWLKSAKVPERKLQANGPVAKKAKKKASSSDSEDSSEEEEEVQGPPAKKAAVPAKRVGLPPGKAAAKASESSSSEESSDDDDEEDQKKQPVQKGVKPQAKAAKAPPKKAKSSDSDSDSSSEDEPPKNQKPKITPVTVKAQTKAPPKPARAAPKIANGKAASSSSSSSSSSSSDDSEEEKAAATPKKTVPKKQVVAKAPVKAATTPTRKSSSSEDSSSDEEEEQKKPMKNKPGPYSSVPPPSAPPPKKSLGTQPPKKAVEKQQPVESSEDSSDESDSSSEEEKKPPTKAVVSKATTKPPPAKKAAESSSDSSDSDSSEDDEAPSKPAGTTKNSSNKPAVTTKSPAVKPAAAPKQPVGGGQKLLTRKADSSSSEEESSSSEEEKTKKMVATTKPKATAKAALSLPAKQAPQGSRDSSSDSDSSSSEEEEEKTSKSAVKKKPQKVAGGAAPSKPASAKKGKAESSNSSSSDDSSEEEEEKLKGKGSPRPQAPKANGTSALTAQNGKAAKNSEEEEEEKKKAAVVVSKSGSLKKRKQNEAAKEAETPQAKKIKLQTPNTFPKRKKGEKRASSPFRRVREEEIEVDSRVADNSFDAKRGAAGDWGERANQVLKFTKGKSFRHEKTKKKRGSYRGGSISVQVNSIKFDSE
Chain of UniProt Q8NBF2 (Q8NBF2 whole entry, looked up): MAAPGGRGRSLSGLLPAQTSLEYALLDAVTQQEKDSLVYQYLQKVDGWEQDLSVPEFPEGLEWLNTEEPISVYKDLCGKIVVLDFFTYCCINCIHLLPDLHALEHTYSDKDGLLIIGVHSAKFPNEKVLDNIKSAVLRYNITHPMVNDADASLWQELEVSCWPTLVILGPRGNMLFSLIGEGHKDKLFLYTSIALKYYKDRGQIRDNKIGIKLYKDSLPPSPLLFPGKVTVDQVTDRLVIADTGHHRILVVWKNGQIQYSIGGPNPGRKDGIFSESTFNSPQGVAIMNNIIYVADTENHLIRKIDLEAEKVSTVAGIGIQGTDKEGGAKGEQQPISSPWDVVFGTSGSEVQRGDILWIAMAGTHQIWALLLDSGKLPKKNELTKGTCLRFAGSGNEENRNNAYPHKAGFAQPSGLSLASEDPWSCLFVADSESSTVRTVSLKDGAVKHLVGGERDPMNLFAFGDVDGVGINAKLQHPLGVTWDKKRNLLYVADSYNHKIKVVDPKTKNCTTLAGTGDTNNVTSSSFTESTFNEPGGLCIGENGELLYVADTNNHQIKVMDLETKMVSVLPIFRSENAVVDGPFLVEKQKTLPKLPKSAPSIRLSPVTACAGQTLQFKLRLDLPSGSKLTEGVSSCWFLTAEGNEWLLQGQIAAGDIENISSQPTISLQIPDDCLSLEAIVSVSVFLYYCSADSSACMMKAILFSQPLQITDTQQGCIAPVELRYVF

Target | log2 fold change (saracatinib) | log2 fold change (sotrastaurin) | log2 fold change (alvocidib) | log2 fold change (Tubastatin A) | log2 fold change [1] | log2 fold change (defactinib) | log2 fold change (rucaparib) | log2 fold change [2] | log2 fold change (encorafenib) | log2 fold change [3]
MOV10 (UniProt Q9HCE1) | 0.007 | 0.024 | 0.232 | 0.025 | 0.107 | 0.167 | 0.271 | 0 | 0.05 | 0.053
MRPS5 (UniProt P82675) | -0.094 | -0.124 | -0.042 | -0.009 | -0.024 | 0.068 | 0.129 | 0.161 | 0.072 | -0.068
NGLY1 (UniProt Q96IV0) | -0.04 | -0.135 | -0.002 | -0.04 | 0.01 | -0.026 | 0.161 | 0.05 | 0.159 | -0.064
NOP2 isoform 4 (UniProt P46087) | -0.09 | -0.007 | 0.574 | 0.079 | 0.064 | 1.26 (active) | 0.673 | 0.115 | 0.238 | -0.024
NAP1L1 (UniProt P55209) | 0.042 | -0.039 | -0.045 | -0.008 | 0.053 | -0.008 | 0.039 | -0.084 | 0.048 | 0.023
MRPS27 isoform 2 (UniProt Q92552) | -0.107 | -0.089 | -0.078 | 0.06 | 0.071 | -0.012 | 0.069 | 0.108 | 0.109 | -0.045
NSMCE2 (UniProt Q96MF7) | -0.019 | -0.095 | -0.004 | 0 | 0.031 | -0.06 | 0.076 | -0.076 | -0.001 | 0.025
NEMP1 (UniProt O14524) | -0.001 | -0.012 | -0.015 | -0.002 | -0.111 | 0.021 | 0.026 | -0.045 | -0.039 | 0.053
PAFAH1B3 (UniProt Q15102) | -0.109 | -0.034 | -0.082 | 0.026 | 0.001 | 0.021 | 0.049 | 0.002 | -0.006 | -0.071
MUL1 (UniProt Q969V5) | 0.054 | 0.079 | -0.013 | 0.047 | 0.056 | 0.059 | 0.072 | -0.018 | -0.074 | 0.079
NSMCE4A (UniProt Q9NXX6) | 0.109 | 0.015 | -0.003 | 0.05 | -0.112 | -0.086 | 0 | -0.114 | -0.064 | -0.002
OSTM1 (UniProt Q86WC4) | -0.038 | 0.007 | 0.001 | 0.031 | 0.19 | -0.048 | -0.015 | -0.086 | 0.022 | 0.002
NMRAL1 (UniProt Q9HBL8) | 0.115 | 0.028 | 0.001 | 0.14 | 0.061 | 0.122 | 0.84 (active) | 0.018 | -0.14 | -0.154
MTHFD1 (UniProt P11586) | 0.004 | 0.018 | -0.055 | -0.009 | 0.003 | -0.046 | -0.032 | 0.058 | 0.04 | -0.036
MPHOSPH10 (UniProt O00566) | -0.123 | -0.061 | 0.086 | 0.098 | -0.023 | 0.11 | 0.229 | -0.081 | 0.214 | 0.045
MT-ND1 (UniProt P03886) | 0.1 | -0.005 | -0.071 | 0.123 | -0.025 | -0.068 | -0.041 | -0.11 | 0.017 | -0.058
NECTIN2 (UniProt Q92692) | 0.021 | 0.047 | -0.044 | -0.013 | -0.056 | -0.013 | -0.051 | 0.049 | -0.024 | 0.063
OAT (UniProt P04181) | -0.002 | -0.016 | -0.125 | 0.013 | 0.084 | -0.058 | -0.047 | -0.04 | -0.061 | 0.024
MPP1 (UniProt Q00013) | -0.023 | -0.085 | -0.022 | 0.051 | 0.073 | -0.082 | 0.104 | 0.059 | 0.067 | -0.047
NUMA1 (UniProt Q14980) | -0.069 | -0.235 | -0.063 | 0.14 | -0.057 | -0.017 | 0.118 | 0.055 | 0.174 | -0.009
OGFOD1 (UniProt Q8N543) | 0.007 | 0.024 | -0.026 | -0.163 | 0.012 | -0.027 | -0.051 | -0.028 | -0.028 | 0.041
OXSR1 (UniProt O95747) | -0.048 | 0.004 | -0.094 | 0.038 | -0.061 | -0.093 | 0.001 | 0.033 | 0.042 | -0.051
NDUFA12 (UniProt Q9UI09) | 0.029 | -0.017 | -0.094 | 0 | -0.027 | -0.037 | -0.061 | 0.031 | 0.05 | -0.018
NR2C2AP isoform 2 (UniProt Q86WQ0) | 0.086 | 0.018 | -0.089 | 0.099 | 0.027 | -0.106 | -0.031 | 0.073 | -0.048 | -0.115
NA, A0A0B4J2A0 | 0.007 | 0.044 | -0.058 | -0.058 | -0.077 | -0.051 | -0.005 | -0.022 | -0.003 | -0.037
NHLRC2 (UniProt Q8NBF2) | -0.026 | 0.039 | -0.037 | -0.072 | -0.055 | -0.039 | -0.016 | 0.059 | -0.045 | 0.146
MTOR (UniProt P42345) | -0.076 | 0.088 | -0.101 | 0.002 | -0.005 | -0.09 | 0 | -0.009 | 0.041 | -0.02
NBN (UniProt O60934) | -0.008 | -0.03 | -0.197 | 0.191 | -0.065 | -0.159 | 0.006 | 0.049 | 0.003 | -0.019
NOLC1 isoform 2 (UniProt Q14978) | -0.007 | -0.036 | -0.206 | 0.153 | -0.122 | -0.346 (active) | -0.025 | -0.089 | -0.007 | 0
MRPS21 (UniProt P82921) | -0.193 | 0.036 | -0.095 | -0.056 | 0.038 | -0.075 | -0.016 | 0.127 | 0.045 | -0.075
